Growth data for nine molecules are collected here from PubChem BioAssay (NCI).

Test systems include SR leukemia; RPMI-8226 leukemia; OVCAR-8 ovarian; OVCAR-5 ovarian; OVCAR-4 ovarian; SK-OV-3 ovarian; IGROV1 ovarian; OVCAR-3 ovarian; HS 578T breast; NCI/ADR-RES ovarian; T-47D breast; MDA-MB-435 melanoma; SW-620 colon; MCF7 breast; HCT-116 colon; HCC-2998 colon; KM12 colon; BT-549 breast.
What all share (assay): NCI-60 one-dose screen, 48 h (100 = growth as untreated, 0 = no growth, -100 = all killed)
Details in all cases: 10 µM unless noted

This is part of a sample that, as a whole, favours compounds with a hit. Of some 83,000 tested, about 20% had one in any assay.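 Cells were grown in 96-well plates and exposed to the test compound at a single concentration for 48 hours; results are reported as percent growth, with values below 10 considered active.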 Values without a mark were called inactive. Calls of active or inactive are those of the source.

Turning to `CCn1cc(C(=O)NN=C2CCCCCC2)c(=O)c2ccc(C)nc21`, the growth was 85.8% in the experiment on SR leukemia; 88.1% with RPMI-8226 leukemia; 92.5% in the experiment with OVCAR-8 ovarian; 92.6% with OVCAR-5 ovarian; 79.6% in the experiment with OVCAR-4 ovarian; 98.2% in the experiment on SK-OV-3 ovarian. Further, the growth in the experiment on IGROV1 ovarian was 81.5%; in the experiment on OVCAR-3 ovarian it was 86.2%; in the experiment with HS 578T breast it was 80.1%; with NCI/ADR-RES ovarian, 89.4%; with T-47D breast it was 77.2%; with MDA-MB-435 melanoma, 83.9%. In addition, the growth in the experiment on SW-620 colon was 91.2%; in the experiment on MCF7 breast, 77.2%; in the experiment with HCT-116 colon, 77.7%; in the experiment with HCC-2998 colon it was 99.1%; in the experiment on KM12 colon, 87.6%.
As for `CCN(C(=O)N1CCN(c2cc3c(cc2F)c(=O)c(C(=O)O)cn3C2CC2)CC1)c1nc(-c2ccc(C)cc2)cs1`, the growth with SR leukemia was 17.2%; in the experiment with RPMI-8226 leukemia, 14.8%; in the experiment with OVCAR-8 ovarian, 11.5%; in the experiment on OVCAR-5 ovarian, 21.7%; in the experiment on OVCAR-4 ovarian, 31.5%; in the experiment on SK-OV-3 ovarian, -10.4% (active). Besides, the growth in the experiment on IGROV1 ovarian was 6.38% (active); in the experiment on OVCAR-3 ovarian, 9.01% (active); in the experiment on HS 578T breast, 18.3%; with NCI/ADR-RES ovarian, 2.74% (active); in the experiment on T-47D breast it was 25.5%; in the experiment on MDA-MB-435 melanoma it was 16.2%. The growth is 18.5% with SW-620 colon; 6.09% (active) in the experiment on MCF7 breast; 12.4% in the experiment with HCT-116 colon; 21.1% in the experiment with HCC-2998 colon; 10.6% in the experiment on KM12 colon.
As to `O=C1/C(=C/c2cccc([N+](=O)[O-])c2)COc2ccc(O)cc21`, the growth is 8.9% (active) with SR leukemia; -22.9% (active) in the experiment with RPMI-8226 leukemia; 31.2% with OVCAR-8 ovarian; 54.8% in the experiment on OVCAR-5 ovarian; 74.4% in the experiment with OVCAR-4 ovarian; 111% with SK-OV-3 ovarian. The growth in the experiment with IGROV1 ovarian is 33.8%; in the experiment on OVCAR-3 ovarian it was 34.4%; in the experiment on HS 578T breast, 33.7%; in the experiment with NCI/ADR-RES ovarian, 42%; in the experiment with T-47D breast, 46.2%; with MDA-MB-435 melanoma, 12.4%. The growth with SW-620 colon was -47.3% (active); in the experiment with MCF7 breast it was -26.2% (active); in the experiment with HCT-116 colon, -44.6% (active); with HCC-2998 colon, 58.7%; in the experiment on KM12 colon it was 15.5%.
For `CCOC(=O)NN1CC(O)=C(c2nc(-c3ccc(Br)cc3)cs2)C1=N`, the growth with SR leukemia was 61.4%; with RPMI-8226 leukemia, 115%; in the experiment on OVCAR-8 ovarian, 97%; in the experiment on OVCAR-5 ovarian, 89.5%; in the experiment on OVCAR-4 ovarian, 118%; in the experiment on SK-OV-3 ovarian, 108%. Further, the growth is 53% with IGROV1 ovarian; 99.9% in the experiment with OVCAR-3 ovarian; 110% with HS 578T breast; 108% in the experiment on NCI/ADR-RES ovarian; 94.2% in the experiment with T-47D breast; 116% with BT-549 breast. In addition, the growth in the experiment on MCF7 breast is 103%; with HCT-116 colon it was 132%; in the experiment with HCC-2998 colon, 113%; with KM12 colon it was 118%.
Consider `CCN(CC)CCOc1ccc(Nc2ncc3cc(-c4ccc(O)cc4)c(=O)n(C)c3n2)cc1`, for which the growth in the experiment on SR leukemia was -20.5% (active); in the experiment on RPMI-8226 leukemia it was 70.6%; with OVCAR-8 ovarian it was 55.7%; in the experiment on OVCAR-5 ovarian, 57.9%; with OVCAR-4 ovarian, 110%; in the experiment on SK-OV-3 ovarian, 53%. Besides, the growth is 23.2% in the experiment with IGROV1 ovarian; 71.1% with OVCAR-3 ovarian; 33.5% with HS 578T breast; 84% in the experiment with NCI/ADR-RES ovarian; 67.4% in the experiment on T-47D breast; -33.7% (active) with SW-620 colon. Further, the growth is 51.5% with MCF7 breast, 32% with HCT-116 colon, 86.8% in the experiment on HCC-2998 colon and 37.2% with KM12 colon.
With `O=C(Nc1cccc(NC(=O)C2CCCCC2)c1)c1ccccn1`, the growth in the experiment on SR leukemia was 88.9%; in the experiment on RPMI-8226 leukemia, 105%; in the experiment on OVCAR-8 ovarian, 104%; in the experiment on OVCAR-5 ovarian, 105%; in the experiment with OVCAR-4 ovarian, 101%; in the experiment with SK-OV-3 ovarian it was 102%. In addition, the growth is 98.7% with IGROV1 ovarian; 104% with OVCAR-3 ovarian; 111% with HS 578T breast; 93.8% with NCI/ADR-RES ovarian; 95.7% in the experiment with T-47D breast; 102% in the experiment on MDA-MB-435 melanoma. Further, the growth in the experiment with SW-620 colon is 115%; in the experiment with MCF7 breast, 86.4%; with HCT-116 colon, 93.6%; in the experiment on HCC-2998 colon, 87.4%; in the experiment with KM12 colon, 98.6%.
Turning to `CCOC(=O)c1cn2ncnc(Oc3ccc(NC(=O)NC4CC4)c(F)c3)c2c1C`, the growth with SR leukemia was 84.6%; with RPMI-8226 leukemia it was 84.6%; with OVCAR-8 ovarian it was 99.7%; with OVCAR-5 ovarian it was 103%; in the experiment on OVCAR-4 ovarian it was 69.7%; with SK-OV-3 ovarian, 111%. The growth with IGROV1 ovarian is 99.3%; with HS 578T breast, 103%; with NCI/ADR-RES ovarian, 99.3%; in the experiment on T-47D breast it was 93.8%; in the experiment on BT-549 breast, 103%; in the experiment with MDA-MB-435 melanoma, 95.9%. The growth in the experiment on SW-620 colon was 96.2%; with MCF7 breast, 92.6%; in the experiment on HCT-116 colon, 76.9%; with HCC-2998 colon it was 110%; in the experiment on KM12 colon, 101%.
Regarding `CCCn1c(=S)sc2c1nc(C)n1c(Nc3ccccc3)nnc21`, the growth is 61.4% in the experiment on SR leukemia; 45.9% in the experiment on RPMI-8226 leukemia; 71.3% with OVCAR-8 ovarian; 107% in the experiment with OVCAR-5 ovarian; 42.8% in the experiment on OVCAR-4 ovarian; 89.2% in the experiment with SK-OV-3 ovarian. Also, the growth is 80.3% with IGROV1 ovarian; 97.4% with HS 578T breast; 85.4% in the experiment with NCI/ADR-RES ovarian; 15.6% in the experiment with T-47D breast; 76.2% in the experiment on BT-549 breast; 63.7% in the experiment on MDA-MB-435 melanoma. In addition, the growth in the experiment on SW-620 colon was 104%; in the experiment with MCF7 breast it was 77%; in the experiment on HCT-116 colon, 59.1%; in the experiment on HCC-2998 colon, 78.3%; in the experiment with KM12 colon, 96.5%.
With `N=C(N)c1ccc(-c2ccc(-c3ccc(Cl)cc3Cl)s2)cc1F`, the growth in the experiment with SR leukemia is -6.47% (active); with RPMI-8226 leukemia, -36.4% (active); in the experiment on OVCAR-8 ovarian, -35.3% (active); with OVCAR-5 ovarian it was -7.4% (active); with OVCAR-4 ovarian, -24.9% (active); in the experiment with SK-OV-3 ovarian, 74.9%. Also, the growth was -88.4% (active) in the experiment with IGROV1 ovarian; -79.3% (active) with OVCAR-3 ovarian; 9.71% (active) in the experiment on HS 578T breast; 10.1% with NCI/ADR-RES ovarian; 14.8% in the experiment on T-47D breast; -79.9% (active) in the experiment on MDA-MB-435 melanoma. For the same molecule, the growth is -64% (active) in the experiment on SW-620 colon; -65.8% (active) in the experiment on MCF7 breast; -36.6% (active) in the experiment on HCT-116 colon; -81.7% (active) in the experiment on HCC-2998 colon; -86.3% (active) in the experiment with KM12 colon.
